Measurements: PubChem BioAssay
Calls of active or inactive are those of the source.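 Rule for the calls, unless noted: active = inhibition of the reporter signal at or above 50%; inactive = inhibition below 50%.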 Where a SMILES comes first, the peptide text is derived from it.

Assays:
[1] = inhibitors of TNFa-induced NFkB p65 translocation, primary screen, imaging, HUVEC, MLSMR starter and 10KST1 sets (AID 438;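 active = inhibition above 20% together with a positive visual image hit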;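 note: compound added about 3h40 before a 20 min TNFalpha stimulation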;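 for inhibition: signal is the nuclear over cytoplasmic p65 intensity ratio per well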); settings: HUVEC TNFa-induced p65 nuclear translocation; cell count: measured here: nuclei count (cytotoxicity indicator), at 2.08 µM; inhibition: at 2 µM, stronger effect = higher value, 0% TNFa-plus-vehicle, 100% no-TNFa wells
[2] = inhibitors of mutant huntingtin aggregation, primary screen, imaging, exon1htt(103Q)mCFP cells, high-content imaging (AID 483;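 active = visual image review flags a hit and inhibition of aggregation exceeds 20%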;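 note: compound exposure lasted 3 days before fixation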;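 for nuclei count: percent of the per-plate median nuclei count of sample wells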); settings: exon1htt(103Q)mCFP cell line, aggregate imaging, at 2 µM; inhibition of aggregation: stronger effect = higher value; nuclei count: measured here: cell count, toxicity
[3] = inhibitors of E-selectin induction by TNFa, primary screen, imaging, HUVEC, immunofluorescence, MLSMR starter and 10KST1 sets (AID 487;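 active = visually confirmed hit in the image check and inhibition above 20%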;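 for inhibition: signal is fraction of cell area covered by stained E-selectin grains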;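 for nuclei count: 100% = median nuclei count of all wells on the same plate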); settings: HUVEC TNFalpha-induced E-selectin immunofluorescence imaging, at 2 µM; inhibition: stronger effect = higher value; nuclei count: measured here: cell number, toxicity
[4] = target: Voltage-gated potassium channel subunit beta-2 (Rattus norvegicus) (UniProt P62483); assay: KvBeta enzyme negative modulators, primary screen, biochemical, NADPH fluorescence (AID 622;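 active = fluorescence slope higher than the sample average by over 3 SD, cut at about -0.22 in these data, passing the limit was not always enough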;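 note: slope of raw intensity against log time taken from 70 to 1610 s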); settings: recombinant KvBeta, 4-cyanobenzaldehyde reduction, at 10 µM, stronger effect = higher value
[5] = target: Voltage-gated potassium channel subunit beta-2 (Rattus norvegicus) (UniProt P62483); assay: KvBeta positive modulators, primary screen, biochemical, NADPH fluorescence (AID 623;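 active = NADPH fluorescence slope more negative than the mean of all samples by about 3 SD, 99.7% confidence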;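 note: fluorescence intensity change per second fitted from 20 to 320 s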); settings: Recombinant KvBeta, NADPH fluorescence decrease slope, 10 min; at 10 µM; stronger effect = lower value
[6] = target: Alpha-2C adrenergic receptor (Homo sapiens) (UniProt P18825); assay: modulators of alpha2C/GIRK thallium flux, primary screen, cell-based, HEK293 alpha2C/GIRK1/2 (AID 624;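 active = fluorescence slope after compound addition differing from the mean of all screened samples at 99.7% confidence, in either direction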;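 note: slope of fluorescence ratio to pre-addition baseline per second over 15 to 24 s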); settings: thallium flux BTC fluorescence, at 10 µM, actives lie on both sides
[7] = inhibitors of Sendai virus-induced IRF3 signaling, primary screen, TLR/RLR signaling modifier project, cell-based, Sendai virus stimulus, luciferase, 10K MLSCN set (AID 602276;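 active = inhibition at or above 50% at 10 µM; inactive = inhibition below 50%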;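 note: firefly luciferase from ISG56 promoter only with Renilla not read in this screen; 0% = Sendai virus plus DMSO and 100% = medium plus DMSO without virus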); settings: HEK293 RL24 IRF3 luciferase reporter, at 10 µM, stronger effect = higher value
[8] = inhibitors of poly I:C-induced TLR3 signaling, primary screen, cell-based, poly I:C stimulus, luciferase, 10K MLSCN set (AID 602277); settings: HEK293-TLR3 RL24 IRF3 luciferase reporter, at 10 µM, stronger effect = higher value

Chain of Voltage-gated potassium channel subunit beta-2 (Rattus norvegicus) (P62483 whole entry, looked up): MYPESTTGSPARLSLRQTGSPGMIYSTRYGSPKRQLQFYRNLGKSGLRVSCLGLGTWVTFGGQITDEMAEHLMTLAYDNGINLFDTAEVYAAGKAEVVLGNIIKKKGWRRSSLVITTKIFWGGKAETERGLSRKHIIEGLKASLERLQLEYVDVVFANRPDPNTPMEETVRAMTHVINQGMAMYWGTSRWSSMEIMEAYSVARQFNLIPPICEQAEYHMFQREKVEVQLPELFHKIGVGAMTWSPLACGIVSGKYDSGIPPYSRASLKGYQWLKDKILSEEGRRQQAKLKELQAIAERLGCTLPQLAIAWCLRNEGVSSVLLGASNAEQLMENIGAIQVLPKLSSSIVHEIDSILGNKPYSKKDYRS
Chain of Alpha-2C adrenergic receptor (Homo sapiens) (P18825 whole entry, looked up): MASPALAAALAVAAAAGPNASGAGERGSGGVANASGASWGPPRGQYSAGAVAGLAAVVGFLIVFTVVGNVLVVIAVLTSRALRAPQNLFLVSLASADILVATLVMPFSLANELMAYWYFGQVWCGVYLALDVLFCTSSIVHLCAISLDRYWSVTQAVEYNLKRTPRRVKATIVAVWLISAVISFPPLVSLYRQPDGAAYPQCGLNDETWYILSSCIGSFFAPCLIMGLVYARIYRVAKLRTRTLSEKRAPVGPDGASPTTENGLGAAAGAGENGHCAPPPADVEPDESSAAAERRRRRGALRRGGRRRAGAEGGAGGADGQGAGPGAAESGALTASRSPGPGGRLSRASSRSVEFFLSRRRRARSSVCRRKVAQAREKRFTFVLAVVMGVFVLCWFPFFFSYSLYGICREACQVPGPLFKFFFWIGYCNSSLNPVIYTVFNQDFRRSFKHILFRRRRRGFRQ

Compound	cell count [1]	inhibition [1]	inhibition of aggregation [2]	nuclei count [2]	inhibition [3]	nuclei count [3]	fluorescence slope [4]	NADPH fluorescence slope [5]	slope [6]	inhibition [7]	inhibition [8]
O=C(c1cnn2c1NC(c1ccco1)CC2C(F)(F)F)N1CCN(c2cccc(Cl)c2)CC1 (stereo not drawn)	313	-3.8% (inactive)	-7.8% (inactive)	114%	-38.6% (inactive)	126%	-0.382 (inactive)	-6e-05 (inactive)	0.00418 (inactive)	46.3% (inactive)	19.8% (inactive)
c1ccc2ncc(-n3cnnn3)cc2c1	705	-4.7% (inactive)	7.3% (inactive)	110%	-118% (inactive)	117%	-0.411 (inactive)	-2e-05 (inactive)	0.00684 (inactive)	9.03% (inactive)	11.8% (inactive)
O=C(c1csc2ccccc12)n1cccn1	327	5.6% (inactive)	6% (inactive)	99.2%	4.5% (inactive)	105%	-0.502 (inactive)	-3.1e-05 (inactive)	0.00494 (inactive)	19% (inactive)	21.3% (inactive)
CN(C)S(=O)(=O)c1cccc(C(=O)Nc2cccnc2)c1	294	10.1% (inactive)	0% (inactive)	103%	-79.6% (inactive)	128%	-0.407 (inactive)	-5.9e-05 (inactive)	0.00527 (inactive)	16.5% (inactive)	10.8% (inactive)
CCCn1c(SCC(=O)Nc2ccccc2C(=O)OCC)nc2c1c(=O)n(C)c(=O)n2C	225	-9.1% (inactive)	-9.7% (inactive)	95.2%	-4.8% (inactive)	77.3%	-0.402 (inactive)	-3.8e-05 (inactive)	0.00524 (inactive)	4.88% (inactive)	5.62% (inactive)
CC(=O)NC(C(=O)NCC(N)=O)C(C)C (stereo not drawn) (HELM PEPTIDE1{[ac].[CC(C)C(N[*:1])C(=O)[*:2]].G.[am]}$$$$V2.0)	517	-15.2% (inactive)	-13.6% (inactive)	89.2%	9.9% (inactive)	109%	-0.59 (inactive)	-3.6e-05 (inactive)	0.00838 (inactive)	-3.54% (inactive)	-10.4% (inactive)
CCOC(=O)c1ccccc1NC(=O)CSc1nccn1C	436	9.7% (inactive)	-23.9% (inactive)	108%	-32.6% (inactive)	108%	-0.465 (inactive)	-0.000118 (inactive)	0.00604 (inactive)	8.57% (inactive)	19.3% (inactive)
CCc1nnc(NC(=O)CSc2nnc(-c3cc4ccccc4cc3O)n2CC)s1	674	-7.8% (inactive)	1.7% (inactive)	109%	-52.3% (inactive)	125%	-0.511 (inactive)	2.5e-06 (inactive)	0.00587 (inactive)	7.37% (inactive)	11.2% (inactive)
COC(=O)CSc1cc(C)nc(NC(C)=O)n1	703	11% (inactive)	-16.4% (inactive)	98.3%	-5.3% (inactive)	110%	-0.586 (inactive)	-4.5e-05 (inactive)	0.0055 (inactive)	6.12% (inactive)	17.7% (inactive)
CC1(C)CC(=O)c2cnc(NC(=O)Cc3ccc(Cl)cc3)nc2C1	382	-0.3% (inactive)	-0.3% (inactive)	97.2%	-20.1% (inactive)	115%	-0.485 (inactive)	-4.8e-05 (inactive)	0.00659 (inactive)	-25% (inactive)	18.3% (inactive)
O=C(Nc1cccc(-c2nnc(-c3ccccc3)o2)c1)C1CCCCC1	666	-2.8% (inactive)	-15.1% (inactive)	109%	-21.3% (inactive)	116%	-0.589 (inactive)	-1.7e-05 (inactive)	0.00531 (inactive)	-20.4% (inactive)	-62.4% (inactive)
CCCOc1ccc(N2CC(C(=O)Nc3ccc4c(c3)OCO4)CC2=O)cc1 (stereo not drawn)	520	-5% (inactive)	14.9% (inactive)	81%	-12.8% (inactive)	81.9%	-0.444 (inactive)	-2.5e-06 (inactive)	0.00561 (inactive)	3.94% (inactive)	6.03% (inactive)
c1cncc(-c2nnc3n2N=C(c2cccs2)CS3)c1	523	4.8% (inactive)	7.7% (inactive)	96.4%	-28.3% (inactive)	107%	-0.331 (inactive)	5.7e-06 (inactive)	0.00392 (inactive)	5.28% (inactive)	17.3% (inactive)
CCOC(=O)C(CC)n1nc(C)n2c(cc3sccc32)c1=O (stereo not drawn)	526	7.7% (inactive)	14.3% (inactive)	110%	-25.8% (inactive)	122%	-0.567 (inactive)	-3.4e-05 (inactive)	0.0065 (inactive)	10.8% (inactive)	19.7% (inactive)
CC1CC(C)CN(Cc2nc3c(c(=O)n(C)c(=O)n3C)n2Cc2ccccc2Cl)C1 (stereo not drawn)	705	-16.8% (inactive)	-2.3% (inactive)	78%	37.7% (inactive)	88%	-0.482 (inactive)	-4.6e-05 (inactive)	0.00565 (inactive)	-10.4% (inactive)	-1.1% (inactive)
Cc1ccc(Cn2nnnc2CN2CCC(O)(c3ccccc3F)CC2)cc1	784	0.2% (inactive)	12.3% (inactive)	96.1%	-57% (inactive)	122%	-0.498 (inactive)	-5.4e-05 (inactive)	0.00492 (inactive)	20.8% (inactive)	16.6% (inactive)
COc1cccc(-c2cc(C(F)(F)F)n3ncc(C(=O)O)c3n2)c1	382	-2.6% (inactive)	13.4% (inactive)	94.7%	-22.3% (inactive)	73.7%	-0.576 (inactive)	-5.3e-05 (inactive)	0.00328 (inactive)	11% (inactive)	20.4% (inactive)
COc1ccc(C(C)N2CC34C=CC(O3)C(C(=O)OCC(C)C)C4C2=O)cc1 (stereo not drawn)	589	9.1% (inactive)	3.8% (inactive)	75.7%	8.2% (inactive)	93.5%	-0.541 (inactive)	-4.3e-05 (inactive)	0.00626 (inactive)	13.5% (inactive)	23.7% (inactive)
NC(=O)NC(=O)CSc1cccc(C(F)(F)F)c1	570	-10.9% (inactive)	-3.2% (inactive)	101%	-77.3% (inactive)	123%	-0.51 (inactive)	-6.1e-05 (inactive)	0.00622 (inactive)	13.4% (inactive)	18.2% (inactive)
CCCOc1ccc2ccccc2c1/C=N/n1cnnc1	209	4.6% (inactive)	-0.3% (inactive)	89.4%	-4.9% (inactive)	89.2%	-0.31 (inactive)	-1.6e-05 (inactive)	0.008 (inactive)	7.93% (inactive)	3.78% (inactive)
COCCN(C(=O)c1csnn1)C(C(=O)NC(C)(C)C)c1cccc(OC)c1 (stereo not drawn)	684	-1.7% (inactive)	-26.8% (inactive)	76.2%	0.2% (inactive)	102%	-0.515 (inactive)	-2.6e-05 (inactive)	0.00595 (inactive)	17% (inactive)	14.6% (inactive)
Cc1cc(C)cc(NC(=O)C2CCCN(S(=O)(=O)c3cnc[nH]3)C2)c1 (stereo not drawn)	595	17.2% (inactive)	-39.1% (inactive)	97.1%	-30% (inactive)	124%	-0.523 (inactive)	1.2e-05 (inactive)	0.00642 (inactive)	14.1% (inactive)	33.8% (inactive)
Cc1ccc(S(=O)(=O)N(CC(=O)NCc2ccco2)Cc2ccccc2F)cc1	308	2.4% (inactive)	14% (inactive)	92.3%	-3.2% (inactive)	103%	-0.524 (inactive)	1.7e-06 (inactive)	0.00527 (inactive)	8.9% (inactive)	11.9% (inactive)
CN(C)c1ccc(CNn2cnnc2)cc1	499	4.4% (inactive)	3.2% (inactive)	68.8%	-50.6% (inactive)	102%	-0.369 (inactive)	1.6e-05 (inactive)	0.00382 (inactive)	5.14% (inactive)	16.1% (inactive)
Cc1ccc2nc(NC(=O)C3CCCN(S(=O)(=O)c4cnc[nH]4)C3)sc2c1 (stereo not drawn)	567	6.9% (inactive)	-11.1% (inactive)	106%	-42.7% (inactive)	113%	-0.553 (inactive)	-6.7e-06 (inactive)	0.00608 (inactive)	-43.1% (inactive)	-79.3% (inactive)
CCOc1ccccc1NC(=O)CN(C)S(=O)(=O)c1cccc2nsnc12	671	-16.4% (inactive)	-5.6% (inactive)	96.9%	-141% (inactive)	119%	-0.329 (inactive)	-4.9e-05 (inactive)	0.00417 (inactive)	15.8% (inactive)	15.6% (inactive)
CCOc1ccc(CNc2ccc3c(c2)ncn3C)cc1	174	-3% (inactive)	-8.8% (inactive)	72.5%	4.7% (inactive)	90.2%	-0.435 (inactive)	-1.3e-05 (inactive)	0.00471 (inactive)	-27.2% (inactive)	-76.3% (inactive)
CCOC(=O)CSc1nnc([C@H](CC(C)C)NC(=O)OC(C)(C)C)o1	696	6.5% (inactive)	23.3% (inactive)	81.4%	13.7% (inactive)	104%	-0.501 (inactive)	-1.8e-05 (inactive)	0.0048 (inactive)	13.5% (inactive)	14.4% (inactive)
